According to PubChem BioAssay:
A number with no mark means an inactive call. Activity calls are given as the source filed them.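 The calls were made as follows: active = thallium flux through the channel raised or lowered by more than 3 SD from vehicle-only wells, actives on both sides; inactive = the rest.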

Tests used:
Assay in all cases: BK channel mutant inhibitors and activators – cell-based, U2OS BacMam, thallium flux, beta subunits, selectivity assay, profiling panel (AID 1259406);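 also: initial slope of Thallos dye fluorescence rise after thallium is added; log ratio against the mean of 0.3% DMSO vehicle wells on the same plate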
[1] = tested on: F380Y; settings: U2OS BacMam BK variants, at 30 µM
[2] = tested on: F380Y/beta1; settings: U2OS BacMam BK variants, at 30 µM
[3] = tested on: F380Y/beta2Delta; settings: U2OS BacMam BK variants, at 30 µM
[4] = tested on: F380Y/beta4; settings: U2OS BacMam BK variants, at 30 µM
[5] = target: Calcium-activated potassium channel subunit alpha-1 (Homo sapiens) + Leucine-rich repeat-containing protein 26 (Homo sapiens) (UniProt Q12791+Q2I0M4); settings: U2OS BacMam BK variants, F380Y/Slo1WT/gamma1, at 30 µM
Chain of Calcium-activated potassium channel subunit alpha-1 (Homo sapiens) + Leucine-rich repeat-containing protein 26 (Homo sapiens) (Q2I0M4 whole entry, looked up, one chain of several): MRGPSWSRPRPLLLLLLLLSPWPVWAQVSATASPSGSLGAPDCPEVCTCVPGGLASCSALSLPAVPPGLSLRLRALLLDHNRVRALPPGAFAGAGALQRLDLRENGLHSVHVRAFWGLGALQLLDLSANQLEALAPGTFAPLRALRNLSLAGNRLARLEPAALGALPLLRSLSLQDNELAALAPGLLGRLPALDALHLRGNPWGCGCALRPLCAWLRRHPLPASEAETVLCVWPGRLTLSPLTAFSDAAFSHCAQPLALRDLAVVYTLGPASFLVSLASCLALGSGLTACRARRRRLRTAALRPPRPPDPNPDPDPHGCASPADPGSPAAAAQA

[6] = tested on: R275C; settings: U2OS BacMam BK variants, at 30 µM
[7] = tested on: R275C/beta1; settings: U2OS BacMam BK variants, at 30 µM
[8] = tested on: R275C/beta2Delta; settings: U2OS BacMam BK variants, at 30 µM
[9] = tested on: R275C/beta4; settings: U2OS BacMam BK variants, at 30 µM
[10] = tested on: R275C/Slo1WT/beta2; settings: U2OS BacMam BK variants, at 30 µM

SMILES | log fold change Tl+ flux [1] | log fold change Tl+ flux [2] | log fold change Tl+ flux [3] | log fold change Tl+ flux [4] | log fold change Tl+ flux [5] | log fold change Tl+ flux [6] | log fold change Tl+ flux [7] | log fold change Tl+ flux [8] | log fold change Tl+ flux [9] | log fold change Tl+ flux [10]
COc1cccc(N2CC(=O)N(NC(=O)NC3CCCCC3)CC2=O)c1 | -0.0108 | -0.0266 | -0.0355 | -0.0285 | 0.0234 | 0.0133 | -0.0377 | -0.0493 | -0.00116 | -0.0113
O=C(NCc1ccc2c(c1)OCO2)C1CCN(C(=O)OCc2ccccc2)CC1 | 0.035 | -0.0838 (active) | -0.059 | -0.064 | 0.019 | 0.0676 | 0.0117 | -0.0269 | -0.0162 | 0.0194
CC(=O)OCC(OC(C)=O)C(OC(C)=O)C(OC(C)=O)C(C#N)OC(C)=O (stereo not given) | 0.0435 | -0.00373 | 0.0398 | 0.0383 | -0.00671 | -0.00122 | -0.0156 | 0.0587 | -0.0186 | -0.0705
NC(=NNC(=O)c1cccnc1)c1ccncc1 | 0.0309 | -0.00892 | 0.0142 | 0.00925 | -0.00474 | -0.039 | 0.0056 | 0.00736 | 0.00943 | -0.0381
Cc1onc(-c2ccccc2)c1N1C(=O)CCN(C(C)C)C1=O | -0.0312 | -0.00917 | -0.0373 | -0.00603 | -0.0319 | -0.0915 (active) | 0.0435 | -0.0125 | -0.0122 | 0.000512
O=S(=O)(Cc1nc(-c2ccc3c(c2)OCCO3)cs1)c1ccccn1 | -0.0443 | -0.0373 | 0.0231 | -0.00916 | -0.0733 | -0.0303 | -0.0291 | 0.0317 | -0.00702 | -0.0322
CC(=O)C(=CN(C)C)Sc1ccc(Cl)cc1 | 0.0299 | -0.000152 | 0.00502 | 0.000556 | 0.0115 | 0.0269 | 0.0366 | 0.0244 | 0.0484 | -0.0118
O=C(OCCSc1sccc1[N+](=O)[O-])c1ccc(Cl)cc1 | -0.00334 | -0.009 | 0.0128 | -0.0285 | -0.0095 | 0.0114 | -0.0166 | 0.0149 | -0.01 | 0.0278
O=C1c2cccc3c(Sc4ccccc4)ccc(c23)C(=O)N1CCc1ccccn1 | 0.00854 | -0.00319 | -0.0137 | 0.0446 | 0.0111 | -0.0274 | -0.0207 | 0.02 | -0.00592 | 0.0318
CCOC(=O)c1cc(NC(=O)CC(C)(C)CC(=O)O)ccc1N1CCCCC1 | 0.0551 | 0.0365 | 0.0312 | 0.0131 | -0.0575 | 0.0216 | 0.0587 | 0.0261 | 0.0168 | 0.00209
S=c1sc2c(s1)SCC1(CS2)OCCO1 | -0.0425 | 0.0267 | -0.0279 | 0.0791 | 0.000395 | -0.0211 | -0.0642 | -0.0207 | -0.0357 | -0.00583
Clc1cc(Cl)c(NN=Cc2cc(C#Cc3ccccc3)cs2)c(Cl)c1 | -0.0491 | 0.00923 | -0.0555 | 0.0192 | -0.0342 | -0.012 | 0.00694 | -0.0137 | 0.0367 | 0.0344
CC(=O)c1sc(SCc2ccc(Cl)cc2)c2c1CC(C)(C)CC2=O | -0.0184 | 0.0319 | 0.0184 | -0.123 (active) | -0.0796 | 0.014 | -0.034 | -0.0422 | 0.00684 | 0.00246
